{"source": "PubChem BioAssay AID651800", "about": "(The Scripps Research Institute Molecular Screening Center, 2012)", "note": "Out of some 360,000 compounds screened, about 1,300 (0.36%) were called active. Shown is part of a subset that was picked to be rich in actives. Values without a mark were called inactive. No stated cut-off is given here; in the data, active means inhibition above about 19%; inactive means the rest."}
{"test_system": "T-cell receptor (TCR)", "experiment": "small molecules blocking TCR binding to CD3 – biochemical, fluorescence, TAMRA-labeled TCR probe, primary screen (AID 651800);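 further: recombinant mutant TCR 2C K166C tagged with TAMRA read by polarization; 0% = receptor in buffer alone and 100% = receptor with positive control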", "settings": "at 9.4 µM, active compounds read high"}
{"smiles": "O=C(Cn1cnc2ccccc21)N/N=C/c1ccco1", "inhibition": "3.99%"}
{"smiles": "CCCCCCCCN1C(=O)[C@@H](CC(=O)NCc2ccccc2)C[C@@]2(C(=O)OC)C1=C[C@H](C(C)(C)C)O[C@@H]2C", "inhibition": "-4.58%"}
{"smiles": "CCCCCCCCN1C(=O)[C@@H](CC(=O)NCc2ccc(C)o2)C[C@@]2(C(=O)OC)C1=C[C@H](C(C)(C)C)O[C@@H]2C", "inhibition": "1.15%"}
{"smiles": "COC(=O)c1cc(Oc2ccc(S(=O)(=O)N3CCOCC3)cc2[N+](=O)[O-])cc(C(=O)OC)c1", "inhibition": "7.58%"}
{"smiles": "O=c1[nH]n(-c2ccc([N+](=O)[O-])cc2)c(=O)c2ccccc12", "inhibition": "57% (active)"}
{"smiles": "COc1cccc(CC(=O)N2CCN(C(=O)C(=O)c3cccc(C(F)(F)F)c3)CC2)c1", "inhibition": "0.68%"}
{"smiles": "CSc1nc(N(C)NC(=O)c2cccc(C)c2)c2ccccc2n1", "inhibition": "-2.67%"}
{"smiles": "CNS(=O)(=O)c1ccc2c(c1)[nH]c(=S)n2C", "inhibition": "45.4% (active)"}
{"smiles": "COC(=O)Cc1nnn2c1[C@H](C)[C@H](c1ccccc1[N+](=O)[O-])OCC2", "inhibition": "1.45%"}
{"smiles": "CSc1ccc(/C=N/N2CCN(Cc3ccccc3Cl)CC2)cc1", "inhibition": "-2.6%"}
{"smiles": "C=CCn1c(=O)c(C(=O)Nc2ncccc2O)c(O)c2ccccc21", "inhibition": "29.1% (active)"}
{"smiles": "O=[N+]([O-])c1cc(Cl)cc(/C=N/NC(=S)Nc2cc(S(=O)(=O)N3CCOCC3)ccc2Cl)c1O", "inhibition": "41.3% (active)"}
{"smiles": "CC1=CC(C)(C)NC(=S)N1NC(=O)c1ccccc1Cl", "inhibition": "-4.79%"}
{"smiles": "NCCN1CCN2C(=O)CN(C(=O)c3ccccc3)CC12", "note": "(stereo unspecified)", "inhibition": "-1.77%"}
{"smiles": "CN1C(=O)C(Br)(Br)CC1c1cccnc1", "note": "(stereo unspecified)", "inhibition": "-8.3%"}
{"smiles": "COC(=O)C1=C(C)N(Cc2cccc(C(F)(F)F)c2)C(=NCc2cccc(C(F)(F)F)c2)NC1c1ccccc1C(F)(F)F", "note": "(stereo unspecified)", "inhibition": "7%"}
{"smiles": "COc1cc(/C=C(/NC(=O)c2ccccc2)C(=O)Nc2cccc(O)c2)c([N+](=O)[O-])cc1OC", "inhibition": "-4.87%"}
{"smiles": "Brc1ccc(COCCc2cn(Cc3ccccc3)c3ccccc23)cc1", "inhibition": "-0.9%"}
{"smiles": "CC(=O)N1c2ccccc2N(Cc2ccc([N+](=O)[O-])cc2)C(=O)C1(C)C", "inhibition": "-3%"}
{"smiles": "COc1cccc(CNC(=O)[C@H]2CCCN2C(=O)[C@H]2CCCN2C(=O)C2CCCCC2)c1", "inhibition": "-0.26%"}
{"smiles": "COc1ccc(NS(=O)(=O)c2cc(NC(=O)c3ccc(S(=O)(=O)N(C)C)cc3)ccc2N2CCOCC2)cc1", "inhibition": "1.69%"}
{"smiles": "C=CCN=C1NC(c2cccc(C(F)(F)F)c2)C(C(=O)OC)=C(C)N1C", "note": "(stereo unspecified)", "inhibition": "-6.24%"}
{"smiles": "COc1cc(OC)cc(-c2c(-c3cccs3)c3cc(-c4ccc(OC)nc4)ccc3n2C)c1", "inhibition": "-3.68%"}
{"smiles": "COC(=O)[C@]12C[C@H](CC(=O)NCc3ccc(OC)c(OC)c3)C(=O)N(Cc3ccccc3)C1=C[C@H](C(C)C)O[C@@H]2C1CC1", "inhibition": "1.22%"}
{"smiles": "COc1ccc(C(=O)NCCSc2ccccc2C)cc1", "inhibition": "-0.19%"}
{"smiles": "Cc1nn(Cc2ccc(Cl)cc2)c(Cl)c1/C=N/NC(=O)CNc1ccccc1F", "inhibition": "4.16%"}
